About 79,000 compounds went through this panel and 15% of them were active in at least one assay; those are over-represented in the sample as a whole. Values without a mark were called inactive. Calls of active or inactive are those of the source. Cut-off read from the data, not from the text of the source: active = growth inhibition above about 70%; inactive = the rest.
Legend:
[1] = NCI Yeast Anticancer Drug Screen. Data for the rad50 strain (AID 155);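 note: 0% = growth of vehicle-only cultures of the same strain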; conditions: S. cerevisiae rad50 strain growth inhibition; at 50.0 µM; stronger effect = higher value
In short: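 Readout: growth inhibition relative to vehicle-treated cultures. Compound exposure was carried out in a genetically defined yeast strain deficient in DNA damage repair.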

[2] = NCI Yeast Anticancer Drug Screen. Data for the mec2-1 strain (AID 157); conditions: S. cerevisiae mec2-1 strain, at 50.0 µM, stronger effect = higher value
In short: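 Compounds were applied to mec2-1 yeast cells. Their growth was then compared with that of vehicle-treated cultures to give growth inhibition.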

[3] = NCI Yeast Anticancer Drug Screen. Data for the sgs1 mgt1 strain (AID 161);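 note: 0% = growth of cultures given vehicle only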; conditions: S. cerevisiae sgs1 mgt1 strain, at 50.0 µM, stronger effect = higher value
In short: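 Percent growth inhibition was derived by comparing compound-exposed mutant yeast with vehicle-exposed cultures. The strain carries alterations in DNA damage repair.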

[4] = NCI Yeast Anticancer Drug Screen. Data for the cln2 rad14 strain (AID 165);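 note: 0% = growth equal to vehicle treated cultures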; conditions: S. cerevisiae cln2 rad14 strain, at 50.0 µM, stronger effect = higher value
In short: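 Strain: cln2 rad14 yeast, altered in cell cycle control and DNA damage repair. Read-out: growth inhibition vs vehicle.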

[5] = NCI Yeast Anticancer Drug Screen. Data for the bub3 strain (AID 167); conditions: S. cerevisiae bub3 mutant strain, at 50.0 µM, stronger effect = higher value
In short: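 Readout: yeast growth inhibition, expressed relative to vehicle-only wells. The test organism is a mutant strain from a panel with lesions in DNA repair or checkpoint genes.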

[6] = NCI Yeast Anticancer Drug Screen. Data for the mlh1 rad18 strain (AID 175); conditions: S. cerevisiae mlh1 rad18 strain growth inhibition; at 50.0 µM; stronger effect = higher value
In short: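 A repair-deficient yeast strain is exposed to test compound, and growth is scored relative to vehicle-treated controls.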

Row | Structure (SMILES) | growth inhibition [1] | growth inhibition [2] | growth inhibition [3] | growth inhibition [4] | growth inhibition [5] | growth inhibition [6]
1 | OC(CNCCc1ccccc1)COc1cccc2ccccc12 (stereo not given) | 86.2% (active) | 92% (active) | 96.9% (active) | 98.5% (active) | 88% (active) | 97.2% (active)
2 | Cn1c(=O)c2c(nc(N/N=C/c3ccccc3C(=O)O)n2C)n(C)c1=O | -14.2% | -3.15% | -7.9% | 12.3% | -66.5% | -15.3%
3 | CCC(Nc1ccccc1)C(=O)O (stereo not given) | -4.45% | -13.7% | -8.9% | -16.9% | -8.7% | 4.15%
4 | COc1ccc2cc1Oc1cc3c(cc1OC)CC[N+](C)(C)C3Cc1ccc(cc1)Oc1c(OC)c(OC)cc3c1C(C2)[N+](C)(C)CC3 (stereo not given) | -29.4% | -16.4% | -46.2% | 10.8% | -22.9% | -19.3%
5 | [Co].[O-]c1cccnc1C=Nc1ccccc1.[OH3+] | 24.8% | 31.6% | 37.4% | 30.9% | 33.9% | 21.9%
6 | C[N+]1(C)CCCC(c2ccccc2)(c2ccccc2)C(O)C1 (stereo not given) | 10.8% | 7.15% | 11.2% | 23.4% | -2.65% | 11.9%
7 | CC1CCC2C(C(=O)O[C@H]3C4CCO[C@@H](OC5OC(CO)C(O)C(O)C5O)C4[C@@]4(CO)O[C@@H]34)=CO[C@@H](OC3OC(CO)C(O)C(O)C3O)C12 (stereo not given in full) | 16.4% | -9.6% | 5.9% | 22.2% | 22.6% | 19.6%
8 | OCC(O)C(O)C(O)C(O)CN=Cc1ccccc1O (stereo not given) | -19.8% | 7.9% | -10.7% | 2.8% | -19.6% | -4.45%
9 | COc1c(Br)cc(Br)cc1Br | -1.45% | -5.7% | 14.2% | -47.1% | -10.8% | 6.05%
10 | O=C1NC(N2CCCCC2)=N/C1=C\c1cccs1 | 2.5% | 2.2% | -12.9% | 7.05% | -11.8% | -29.4%
11 | CC(=O)/C=C\c1cc(C)ccc1O | 27.3% | 22.1% | 9.3% | -35.7% | 8.25% | 12.6%
12 | Cc1ccc(-c2cc(-c3ccco3)c(C#N)c(=O)[nH]2)cc1 | 13.5% | -8.55% | -13.5% | 16.4% | -10% | 6.8%
13 | CCN1C(=NCCO)NS(=O)(=O)c2ccccc21 | -17.2% | 3.4% | -25.4% | -1.95% | -24.6% | 0.35%
14 | CCC(O)C(C)CO (stereo not given) | 11.8% | 5.05% | 19.3% | -72.8% | 7.8% | -46.9%
15 | Nc1nc2c(=O)[nH]c(=O)[nH]c2n1C1OC(CO)C(O)C1O (stereo not given) | 4.7% | -3.9% | 0.35% | 4.9% | 14.2% | -6.1%
16 | COC(=O)C1OC(O[C@H]2CC[C@]3(C)[C@H]4CC=C5[C@@H]6CC(C)(C)CC[C@]6(C(=O)OC6OCC(O)C(O)C6OC6OC(C)C(OC7OCC(O)C(O)C7O)C(OC7OCC(O)(CO)C7O)C6O)[C@H](O)C[C@@]5(C)[C@]4(C)CC[C@H]3C2(C)C)C(O)C(O)C1O (stereo not given in full) | 16.1% | -10.3% | -6.1% | 34.6% | 13.6% | 10.3%
17 | CCCCCC1OCC(C)(C)C(C(C)C)O1 (stereo not given) | -0.2% | -23.9% | -12.7% | 0.95% | -13.6% | 8.55%
18 | N=C1N=Nc2nc(CC(=O)c3ccc(Cl)cc3Cl)c(O)n21 | -9.8% | -8.35% | 1.05% | -31.5% | -11.8% | -37.6%
19 | CCCCCCCCCCCc1noc2c1C(=O)C(O)CC2 (stereo not given) | 36.5% | -3.05% | -1.05% | 40.4% | -69% | 5.25%
20 | CCCCCCC(O)CCCCCCCCCCC(=O)OC (stereo not given) | 33.1% | 4.5% | 20.6% | -26.4% | 12.8% | 33.8%

Row | Structure (SMILES) | growth inhibition [1] | growth inhibition [2] | growth inhibition [3] | growth inhibition [4] | growth inhibition [5] | growth inhibition [6]
21 | CC(=O)NC(Cc1ccc(OC(C)=O)c(OC(C)=O)c1)C(C)=O (stereo not given) | -10.4% | 9.7% | -0.7% | -8.3% | -10.6% | 6%
22 | CCNC1=C(OC)C(=O)C(NCC)=C(OC)C1=O | -6.2% | 7.25% | 2.6% | -33.6% | 5.3% | -5.8%
23 | COC(=O)[C@H]1[C@H]2C[C@@H]3c4[nH]c5ccccc5c4CCN3C[C@H]2C[C@@H](O)[C@@H]1OC(=O)c1cc(OC)c(OC)c(OC)c1 | 23.1% | -1.35% | 19.4% | 8.75% | 21% | 20.9%
24 | CCCCN(CCCC)S(=O)(=O)N1CCOCC1 | -12.3% | -10.1% | 3% | 9.1% | 10.4% | 2.75%
25 | Nc1ccc2[nH]cc(CCC(=O)O)c2c1 | -11.8% | -6.95% | -4.45% | -11.6% | -60.6% | 18.5%
26 | CN(C)C=Nc1ccc(F)cc1 | -16.1% | -5.6% | -11.4% | -20.1% | -1.8% | -2.1%
27 | Nc1cc(Cl)cc2cc(Cl)cnc12 | 54.2% | 54.8% | 25.4% | 29.1% | 47.4% | 39.5%
28 | Nc1cc2[nH]cnc2c(=O)[nH]1 | 27.4% | 21.9% | 32.4% | 21.8% | 7.9% | 30.1%
29 | CCCCCCCCCCCCCCCCS(=O)(=O)c1ccc(S(=O)(=O)CS(C)(=O)=O)cc1[N+](=O)[O-] | -5.55% | -16.2% | 9.85% | 0.85% | 21.1% | 15.3%
30 | CCOC(=O)c1nc2ccc(C(F)(F)F)cc2nc1NCc1ccc(F)cc1 | -13.9% | 7.6% | 20.7% | 10.2% | 12.9% | -48.2%
31 | O=c1cc(N2CCOCC2)n2c(ccc3ccccc32)n1 | -17.9% | -2.4% | -10.4% | 13.2% | 22% | -2.6%
32 | COc1ccc2oc(=O)c(CC=C(C)C)c(O)c2c1C | 23.8% | 13.9% | -1.65% | -10.9% | -25.2% | -51%
33 | CCCCCC#CC(=O)OC | -14.8% | 1.45% | -17.4% | 9.95% | -2.2% | 2.75%
34 | CN(C1c2ccccc2Oc2ccccc21)S(=O)(=O)c1ccc([N+](=O)[O-])cc1 | 9.9% | -2.7% | 6% | 21.8% | 3.35% | 40.1%
35 | Fc1ccc(CN2COc3c(ccc4cccnc34)C2)c(F)c1 | 57.6% | 43.6% | 57.1% | 29.6% | 49% | 52.2%
36 | Cc1cc(N(CCC#N)CCC#N)ccc1/C=C(\NC(=O)/C=C/c1ccccc1)C(=O)Nc1ccccc1Cl | 32.3% | 13.8% | 42.1% | 9.7% | 1.2% | 14.9%
37 | O=CNC(Cc1cnc[nH]1)C(=O)O (stereo not given) | -14.4% | -16.9% | -48.1% | -68.2% | -25.5% | -30.2%
38 | Cn1cnc2cc(N3CCOCC3)c([N+](=O)[O-])cc2c1=O | 17.4% | 12% | -0.7% | 12.8% | -1.9% | 17.8%
39 | COc1ccc2oc(=N)c(C(N)=S)cc2c1 | 28% | 24.2% | -3.45% | 16.8% | 7.9% | -2.95%
40 | O=C(O)C(O)(O)C(O)(O)C(=O)O | 6.35% | -22.6% | -4% | 4.85% | -5.85% | -10.4%

— PubChem BioAssay (NCI)
